The record followed here is PubChem BioAssay AID2188 (Vanderbilt High Throughput Screening Facility, 2009).

In the test the target is Metabotropic glutamate receptor 2 (Rattus norvegicus) (UniProt P31421). Kind of test: mGluR2 modulation, off-target check – cell-based, rat, selectivity assay for mGluR4 modulator project (AID 2188). The following applies: mGluR2 cells, thallium flux, glutamate CRC + 10 uM compound; glutamate EC50 fold-shift by compound; at 10 µM; stronger effect = higher value.

Entries with a potency or affinity are not part of this list.

Sequence of Metabotropic glutamate receptor 2 (Rattus norvegicus) (P31421 whole entry, looked up): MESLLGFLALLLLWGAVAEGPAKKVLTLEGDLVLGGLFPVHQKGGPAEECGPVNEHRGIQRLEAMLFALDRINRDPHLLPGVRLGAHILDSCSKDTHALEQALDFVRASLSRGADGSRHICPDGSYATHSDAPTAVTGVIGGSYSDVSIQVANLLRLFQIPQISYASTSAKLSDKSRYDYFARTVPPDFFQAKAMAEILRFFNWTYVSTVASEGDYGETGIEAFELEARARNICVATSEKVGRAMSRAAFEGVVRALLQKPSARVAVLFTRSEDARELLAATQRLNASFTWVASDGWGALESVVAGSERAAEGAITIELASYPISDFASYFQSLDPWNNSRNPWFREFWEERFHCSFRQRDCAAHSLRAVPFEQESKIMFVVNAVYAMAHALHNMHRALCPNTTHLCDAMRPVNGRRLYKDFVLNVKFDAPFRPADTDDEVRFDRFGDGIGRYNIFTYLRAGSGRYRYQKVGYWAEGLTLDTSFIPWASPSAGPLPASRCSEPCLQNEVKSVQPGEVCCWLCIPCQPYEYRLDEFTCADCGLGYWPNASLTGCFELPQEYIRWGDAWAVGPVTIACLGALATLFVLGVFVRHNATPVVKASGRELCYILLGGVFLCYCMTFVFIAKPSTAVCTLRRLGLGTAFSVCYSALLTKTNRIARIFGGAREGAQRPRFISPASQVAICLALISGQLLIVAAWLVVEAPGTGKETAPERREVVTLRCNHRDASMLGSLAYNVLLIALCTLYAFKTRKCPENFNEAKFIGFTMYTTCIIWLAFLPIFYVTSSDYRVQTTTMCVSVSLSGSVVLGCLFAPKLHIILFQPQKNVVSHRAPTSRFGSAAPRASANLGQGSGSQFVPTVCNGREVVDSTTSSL

In the case of `O=C(Nc1cccc(Cl)c1)c1ccccn1`, the fold shift was 1.87.

With `O=C(Nc1ccc(N2C(=O)C3[C@H]4C=C[C@H](C4)[C@H]3C2=O)c(Cl)c1)c1ccccn1` (some centres not stated), the fold shift is 1.05.
